This passage reports decrease of EGFP signal results from PubChem BioAssay AID1984 (Sanford-Burnham Center for Chemical Genomics, 2009).

About 35 (0.01%) of roughly 290,000 compounds were called active.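 Rule for the calls: active = EGFP signal decrease of at least 30% at 10 µM or well 3 SD below plate mean, unless failing retest; inactive = the rest, including hits failing retest or dose response.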 Many of the other results were omitted from the sample, so actives are more common in it than they were.

In the assay the target is p/CIP-EGFP fusion (nuclear receptor coactivator 3, mouse) (UniProt Q05BA5). The assay is described as follows: p/CIP-EGFP fusion destabilizers, primary screen, fluorescence, F442A cells (AID 1984). As to conditions: 16 h, at 10 µM, hits give high values.
p/CIP-EGFP fusion (nuclear receptor coactivator 3, mouse), sequence (Q05BA5 1-1403): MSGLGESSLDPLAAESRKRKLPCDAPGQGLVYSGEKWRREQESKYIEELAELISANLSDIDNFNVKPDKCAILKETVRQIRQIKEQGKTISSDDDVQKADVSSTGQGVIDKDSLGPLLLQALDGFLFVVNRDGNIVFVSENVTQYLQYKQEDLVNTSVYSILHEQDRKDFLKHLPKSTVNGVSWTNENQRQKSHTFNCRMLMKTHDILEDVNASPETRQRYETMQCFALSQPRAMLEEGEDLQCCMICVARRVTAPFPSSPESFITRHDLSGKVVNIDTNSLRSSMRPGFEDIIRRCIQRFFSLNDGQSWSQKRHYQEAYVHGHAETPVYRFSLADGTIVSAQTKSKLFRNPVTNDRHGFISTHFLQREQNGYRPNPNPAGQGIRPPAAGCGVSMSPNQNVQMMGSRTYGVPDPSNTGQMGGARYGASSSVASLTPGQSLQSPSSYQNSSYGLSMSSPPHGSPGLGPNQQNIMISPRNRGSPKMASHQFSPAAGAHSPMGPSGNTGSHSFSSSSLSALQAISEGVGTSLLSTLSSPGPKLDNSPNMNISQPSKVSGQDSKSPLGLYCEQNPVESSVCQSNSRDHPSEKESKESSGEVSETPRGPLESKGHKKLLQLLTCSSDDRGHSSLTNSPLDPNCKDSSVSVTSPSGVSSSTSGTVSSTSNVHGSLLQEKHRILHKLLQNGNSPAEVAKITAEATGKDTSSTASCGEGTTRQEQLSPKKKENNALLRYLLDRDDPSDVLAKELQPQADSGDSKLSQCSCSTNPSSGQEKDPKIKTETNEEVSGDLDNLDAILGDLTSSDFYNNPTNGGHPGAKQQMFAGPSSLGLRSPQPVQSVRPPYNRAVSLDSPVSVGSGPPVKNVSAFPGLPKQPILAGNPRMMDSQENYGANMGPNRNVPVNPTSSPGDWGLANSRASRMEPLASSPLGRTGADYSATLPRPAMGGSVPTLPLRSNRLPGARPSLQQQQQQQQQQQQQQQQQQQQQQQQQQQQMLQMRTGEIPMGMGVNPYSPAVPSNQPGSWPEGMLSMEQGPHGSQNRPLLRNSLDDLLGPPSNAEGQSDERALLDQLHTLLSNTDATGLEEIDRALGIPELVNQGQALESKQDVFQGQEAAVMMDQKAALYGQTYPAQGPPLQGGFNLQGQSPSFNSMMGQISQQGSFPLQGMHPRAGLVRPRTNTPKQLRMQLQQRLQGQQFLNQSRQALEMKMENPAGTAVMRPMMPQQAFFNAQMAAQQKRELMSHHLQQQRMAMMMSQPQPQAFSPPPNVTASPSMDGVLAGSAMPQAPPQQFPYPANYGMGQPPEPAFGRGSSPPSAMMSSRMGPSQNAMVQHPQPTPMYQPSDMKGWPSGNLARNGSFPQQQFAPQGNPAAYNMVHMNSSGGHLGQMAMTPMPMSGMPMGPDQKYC
Take `CC(NCCc1ccc(S(N)(=O)=O)cc1)C(=O)NCc1ccccc1` (configuration not stated): the decrease of EGFP signal is -40% (inactive).

For the compound `O=S(=O)(NC1CC2CCC1C2)c1ccc(Cl)cc1` (configuration not stated), the decrease of EGFP signal was -15.4% (inactive). The result for `COc1ccccc1NC(=S)N1CCN(c2ccc(F)cc2)CC1` reads -2% (inactive). `CCCOc1ccc(Cc2c(O)nc(N)[nH]c2=O)cc1C`: the decrease of EGFP signal was -10.4% (inactive). Regarding `CC1(C)CCSC(/C=C/c2ccccc2)=N1`, the decrease of EGFP signal is -5.5% (inactive). For the compound `CSc1ccc(/C=C/C(=O)NC23CC4CC(CC(C4)C2)C3)cc1`, the decrease of EGFP signal was 0.4% (inactive). As for `COCc1c(C(=O)N/N=C(\C)c2ccncc2)nnn1-c1nonc1N`, the decrease of EGFP signal was 1.8% (inactive). For the compound `O=S(=O)([N-]c1nc2ccccc2nc1-[n+]1ccc(Cc2ccccc2)cc1)c1ccc(Br)s1`, the decrease of EGFP signal is -27.8% (inactive).

For `CCCc1cc(C(=O)N2CCCC(CO)(CCCc3ccccc3)C2)n(C)n1` (configuration not stated), the decrease of EGFP signal was -7.2% (inactive). Consider `COc1ccc2[nH]c(C(=O)N/N=C/c3cc(OC)c(OC)c(OC)c3)cc2c1`, for which the decrease of EGFP signal is -8.7% (inactive). For `Cc1ccc(NS(=O)(=O)c2cc3c(cc2C)NC(=O)CO3)cc1`, the decrease of EGFP signal was -4.5% (inactive). Regarding `CCOCCc1nn2c(=O)cc(CSCC(=O)Nc3cccc(C)c3C)nc2s1`, the decrease of EGFP signal is 4.4% (inactive). `COc1ccc(N2CCC(N3CCN(C)C(CCO)C3)CC2)cc1` (configuration not stated): the decrease of EGFP signal is 13.5% (inactive). The result for `O=C(NCc1ccccc1)C(c1cccnc1)N(C(=O)c1csnn1)c1ccc(F)cc1` (configuration not stated) reads -5.9% (inactive). The result for `Cc1cc2c(=O)n(CC(=O)NCC(=O)Nc3ccc(C(C)C)cc3)cnc2s1` reads 3.7% (inactive); that for `COC(=O)c1sc(-c2ccc(C(C)(C)C)cc2)cc1NC(=O)/C=C/C(=O)O`, -12.7% (inactive); that for `O=C(O)/C=C/C(=O)NNc1ccc([N+](=O)[O-])cc1`, -13% (inactive). With `Nc1nc(Nc2ccccc2F)nc(NC2CCCCC2)c1[N+](=O)[O-]`, the decrease of EGFP signal is -4.1% (inactive). For the compound `COc1ccc(CN2CCN(Cc3ccc(OC)c(OC)c3OC)CC2)cc1`, the decrease of EGFP signal was -4.7% (inactive). Consider `C=CCSc1nnc(N2C(=O)C(O)=C(C(=O)c3ccco3)C2c2ccc(F)cc2)s1` (configuration not stated), for which the decrease of EGFP signal was -15.4% (inactive). For the compound `Cc1ccc(CNC(=O)CCC(=O)N2CC(C)Sc3ccccc32)cc1` (configuration not stated), the decrease of EGFP signal is -1.6% (inactive). Regarding `CC(C)CC(O)C1CCN(C(=O)CCc2nnc(-c3ccc4c(c3)OCO4)o2)CC1` (configuration not stated), the decrease of EGFP signal is -14.9% (inactive).

Take `O=C(c1ccc2nc(N3CCOCC3)sc2c1)N1CCN(c2ccc(Cl)cc2)CC1`: the decrease of EGFP signal is -11.7% (inactive). As to `COc1ccc(C(C(=O)NCC2CCCO2)N(C(=O)Cn2nnc3ccccc32)c2ccc(NC(C)=O)cc2)cc1OC` (configuration not stated), the decrease of EGFP signal was -4.9% (inactive).

For `O=C(c1cc(COc2ccc(F)cc2F)on1)N1CCOCC1`, the decrease of EGFP signal is -0.2% (inactive). `O=C(NCc1ccco1)/C(=C/c1cccc([N+](=O)[O-])c1)NC(=O)c1ccco1`: the decrease of EGFP signal was 1% (inactive). For `Cc1ccccc1N1CCN(C2CCCN(C(=O)c3ocnc3C)C2)CC1` (configuration not stated), the decrease of EGFP signal is -18.6% (inactive).

Consider `COc1cc(/C=N/NC(=O)c2cccnc2)ccc1OC(=O)c1cccc(Br)c1`, for which the decrease of EGFP signal is -4.4% (inactive). In the case of `CS(=O)(=O)N(CC(=O)Nc1ccc(F)cc1)C1CCCCC1`, the decrease of EGFP signal is -0.5% (inactive). Take `CC(C)CNC(=O)COC(=O)c1ccccc1OCC(=O)Nc1ccc(Br)cc1`: the decrease of EGFP signal was -13.9% (inactive). As for `Cc1c(C(=O)NCCN(C)C)oc2ccc(S(=O)(=O)N3CCCC3)cc12`, the figure is -12.5% (inactive); as for `O=C(Nc1ccc(C(=O)O)cc1)/C(=C\c1ccccc1)NC(=O)c1ccc(Br)cc1`, -17.7% (inactive); as for `Cc1c(Cl)c([N+](=O)[O-])nn1CC(=O)NCCCN1CCOCC1`, 5.3% (inactive). As for `COc1cc(/C=C2\C(=N)N3N=C(CC(=O)N4CCOCC4)SC3=NC2=O)cc(OC)c1OC`, the figure is -17% (inactive); as for `O=C(NC(=S)Nc1ccc2oc(=O)ccc2c1)c1ccc(-c2cccc(Cl)c2Cl)o1`, -4.3% (inactive). Take `CN(C)CCN(Cc1ccccc1)S(=O)(=O)c1csc(C(N)=O)c1`: the decrease of EGFP signal is 15.1% (inactive).

Consider `COC(=O)C1CCCCN1C(=O)c1ccc(OC2CCN(C(C)=O)CC2)c(OC)c1` (configuration not stated), for which the decrease of EGFP signal was 0.9% (inactive). Turning to `O=C(Cc1ccccc1Cl)N1CCOCC1`, the decrease of EGFP signal is -2.9% (inactive).

For the compound `Cc1c2cnn(CC(=O)NCCCN3CC(C)CC(C)C3)c(=O)c2c(C)n1Cc1ccc(Cl)cc1` (configuration not stated), the decrease of EGFP signal was 0.5% (inactive). As to `CCCC[C@H]1COCCS(=O)(=O)N1Cc1cccc(Cl)c1`, the decrease of EGFP signal is -5.5% (inactive).

For `O=C1COc2ccc(S(=O)(=O)NCCc3ccc(Cl)cc3)cc2N1`, the decrease of EGFP signal was 8.8% (inactive). In the case of `Cc1cc(NC(=O)c2ccco2)c(=O)n(Cc2c(F)cccc2Cl)c1`, the decrease of EGFP signal is -5.8% (inactive). Take `Cc1cc(S(=O)(=O)Nc2ccc(C(=O)NCC(c3ccco3)N3CCCC3)cc2)ccc1F` (configuration not stated): the decrease of EGFP signal is -3% (inactive). As to `COc1ccc(CCNc2ncnc3c2nnn3Cc2ccccc2)cc1`, the decrease of EGFP signal was -4% (inactive). On to `COc1ccc(Cc2nnc(N/N=C/c3ccccc3O)[nH]c2=O)cc1OC`, for which the decrease of EGFP signal was -4% (inactive). On to `O=C(NNC1=C(C(=O)C(F)(F)F)CCC1)c1ccncc1`, for which the decrease of EGFP signal is -15.9% (inactive).

In the case of `Cc1ccnc(N2C(=O)c3ccc([N+](=O)[O-])cc3C2=O)c1`, the decrease of EGFP signal is -1.5% (inactive). Take `COc1ccc2c(C(=O)c3ccc(C)cc3)n(CCC(N)=O)[n+]([O-])c2c1`: the decrease of EGFP signal is -5.8% (inactive). For `CC(C)C(C(=O)NCc1ccco1)N(CC1CCCO1)C(=O)CNS(=O)(=O)c1ccc(F)cc1` (configuration not stated), the decrease of EGFP signal is -1.5% (inactive).

Regarding `Cc1cccc(NC(=O)NC2(C)CCS(=O)(=O)C2)c1` (configuration not stated), the decrease of EGFP signal was -6.6% (inactive). On to `O=C(O)C1CCCN1S(=O)(=O)c1ccc(Br)cc1` (configuration not stated), for which the decrease of EGFP signal is -0.2% (inactive). As to `Cc1ccc(C)c(N2CCN(S(=O)(=O)c3c(C)[nH]c(C)c3C(=O)N3CCCC3)CC2)c1`, the decrease of EGFP signal is 3.6% (inactive). As for `O=C(NCc1ccncc1)C1CCCN(S(=O)(=O)c2ccc(Br)cc2)C1` (configuration not stated), the decrease of EGFP signal was -8.8% (inactive).

Regarding `COc1ccc(NS(=O)(=O)c2cccc3nsnc23)cc1Cl`, the decrease of EGFP signal was -11.8% (inactive). `COc1ccc(C(=O)C2CCCN(C(=O)c3cc4nc(C)cc(C)n4n3)C2)cc1F` (configuration not stated): the decrease of EGFP signal was -9.2% (inactive). The result for `CCn1c(SCC(=O)NC2CC2)nnc1-c1ccccn1` reads 0.1% (inactive); that for `Cc1nc2cc(C(F)(F)F)ccc2n1CCNc1nc(-c2cc(Cl)c(N)c(Cl)c2)cs1`, -2.4% (inactive).
